Shown is part of a subset that was picked to be rich in hits.
GIRK2 activator: activators of NPY4-receptor-primed GIRK2 channels, summary, cell-based, HEK293, thallium flux | G protein-activated inward rectifier potassium channel 2 (Homo sapiens), P48051 | HEK293 GIRK2/NPY4 cells, thallium flux fluorescence | activation (% efficacy), % for hits at 75 µM | 34,000 tested, under 10 active | AID 1259324, 2017;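 active = primary screen hit, no activity in plain HEK293 cells, and in GIRK2-only cells above 5% efficacy rising with concentration; inactive = the rest, including fluorescent compounds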;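 note: efficacy is normalized control-subtracted fluorescence 15 s after thallium addition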
Target sequence (P48051 whole entry, looked up): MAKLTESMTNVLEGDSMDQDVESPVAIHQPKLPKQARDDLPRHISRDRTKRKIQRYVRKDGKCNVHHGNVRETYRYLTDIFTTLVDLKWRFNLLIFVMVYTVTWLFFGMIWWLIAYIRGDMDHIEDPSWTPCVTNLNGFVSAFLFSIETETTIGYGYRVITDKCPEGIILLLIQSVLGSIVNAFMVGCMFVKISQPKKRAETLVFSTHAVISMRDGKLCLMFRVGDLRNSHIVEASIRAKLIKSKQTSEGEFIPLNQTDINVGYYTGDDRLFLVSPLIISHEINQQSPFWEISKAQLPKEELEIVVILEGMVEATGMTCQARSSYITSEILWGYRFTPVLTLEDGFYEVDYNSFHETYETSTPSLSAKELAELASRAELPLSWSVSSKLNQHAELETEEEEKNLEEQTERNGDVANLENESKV
GluA2 TARP mod: modulators of GluA2-stargazin AMPA receptor complexes, primary screen, cell-based, membrane potential dye | HEK293 GluA2+stargazin, membrane potential dye (FDSS), glutamate EC50; hits were called plate by plate, in both directions | calls only at 30 µM | 3.5% of 40,000 active | AID 1259245, 2017;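 active = any of four per-well response measures lying three or more SD from its plate-wide compound average, in either direction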
Each line names hits and unclear results; the compound was inactive in the other large screens.

COc1cccc(N2CC(c3nc4ccccc4n3Cc3ccccc3Cl)CC2=O)c1 (stereo unspecified)	GluA2 TARP mod active (no result: GIRK2 activator)
COc1cn(CC(=O)NCc2ccccc2)c(CSc2nc(C)cc(C)n2)cc1=O	none
COc1ccc(S(=O)(=O)CCCC(=O)Nc2ccc(OC)cc2[N+](=O)[O-])cc1	none (no result: GIRK2 activator)
O=C(CC1CCCCN1S(=O)(=O)c1ccccc1)NCCC1=CCCCC1 (stereo unspecified)	GluA2 TARP mod active
COc1cc(OC)cc(C(=O)Nc2nnc(-c3ccc(Br)s3)o2)c1	GluA2 TARP mod active
CSc1nn(CC(=O)Nc2ccc(Cl)cc2)c(N)c1S(=O)(=O)c1ccccc1	GluA2 TARP mod active (no result: GIRK2 activator)
O=C(Nc1ccc(Nc2ccc(-n3cccn3)nn2)cc1)c1ncccn1	none (no result: GluA2 TARP mod)
COc1cc(/C=C/C(=O)NCCc2ccsc2)cc(OC)c1OC	none
COc1cccc(CNC(=O)C(=O)Nc2ccon2)c1	none (no result: GIRK2 activator)
Cc1cccc(OCC(=O)Nc2ccc3c(c2)N(CCC(C)C)C(=O)C(C)(C)CO3)c1	none (no result: GIRK2 activator)
CCOc1ccc(C(=O)NCC(c2ccc(F)cc2)N2CCOCC2)cc1OCC (stereo unspecified)	none (no result: GIRK2 activator)
COc1ccccc1-c1coc2cc(OCc3ccc(F)cc3)ccc2c1=O	none (no result: GIRK2 activator)
CC(=O)N1CCc2c(sc(NC(=O)c3ccc(F)cc3)c2-c2nc3ccccc3s2)C1	none (no result: GIRK2 activator)
CC(C)S(=O)(=O)c1ccc(C(=O)Nc2nc3cc4c(cc3s2)OCCO4)cc1	none
CCCn1c(C2CC(=O)N(C(C)(C)C)C2)nc2ccccc21 (stereo unspecified)	none (no result: GIRK2 activator)
COc1ccc(-c2ccc(=O)n(CCNS(=O)(=O)c3cc(C)c(C)cc3C)n2)cc1	GluA2 TARP mod active (no result: GIRK2 activator)
COc1ccc(C2(CNS(=O)(=O)c3cccnc3)CCCC2)cc1	none
CC1CCN(c2ccc(N3CCN(C(=O)COc4ccccc4)CC3)nn2)CC1	none
Cc1ccc(Cl)cc1N1CCN(C(=O)C2CC(=O)c3ccccc32)CC1 (stereo unspecified)	GluA2 TARP mod active
COCCn1c(=NC(=O)c2cc(C)no2)sc2cc(OC)ccc21	none
Cc1cc(C)n(-c2ccc(N3CCN(C(=O)COc4ncccn4)CC3)nn2)n1	none (no result: GluA2 TARP mod)
COc1ccc(C)c2sc(N(CCN3CCOCC3)C(=O)c3ccc(Cl)s3)nc12	GluA2 TARP mod active (no result: GIRK2 activator)
O=C(NCC1CCN(C(=O)COc2ccccc2)CC1)C(=O)Nc1cccnc1	none
CC(C)c1cccc(C(C)C)c1NC(=O)c1ccc(O)cc1	none (no result: GIRK2 activator)
O=[N+]([O-])c1ccccc1S(=O)(=O)NCCOc1ccc(-c2ccccc2)nn1	none (no result: GIRK2 activator)
CCCc1c(C(=O)NC2CCCC2)nnn1-c1ccc(Cl)cc1	GluA2 TARP mod active
O=CC1=Cc2cc(Cl)ccc2OC1	none (no result: GIRK2 activator)
COc1cccc2sc(N(Cc3cccnc3)C(=O)c3cc(C)nn3C)nc12	none
CCC(=O)N(CCC1(c2ccc(OC)cc2)CCOC(C)(C)C1)Cc1ccc(Cl)cc1 (stereo unspecified)	GluA2 TARP mod active (no result: GIRK2 activator)
COc1ccccc1CNC(=O)C(=O)NCCC1CCCCN1S(=O)(=O)c1ccccc1 (stereo unspecified)	GluA2 TARP mod active (no result: GIRK2 activator)
O=C(Cn1nc(-c2cccnc2)ccc1=O)Nc1nc2ccccc2[nH]1	GluA2 TARP mod active
CCCCN1CC(c2nc3ccccc3n2CCOc2ccccc2OC)CC1=O (stereo unspecified)	GluA2 TARP mod active (no result: GIRK2 activator)
CCCC(=O)Nc1ccc(C(=O)NCCNC(=O)c2ccccc2OC)cc1	none
CCOC(=O)CCC(=O)Nc1cc(C)nn1-c1nc(-c2ccccc2)cs1	none (no result: GluA2 TARP mod)
COc1ccc(C(=O)Nc2nnc(-c3ccccc3OC)o2)cc1	none (no result: GIRK2 activator)
COc1ccc(NC(=O)Cn2nc(C(=O)Nc3ccccc3)ccc2=O)cc1OC	none
COc1cccc(CNC(=O)Cn2c(C)cc(C)c(-c3nc(-c4ccc(C)cc4)no3)c2=O)c1	none (no result: GIRK2 activator)
O=C1CN(c2ccccc2)C(=O)C1C(=O)N1CCOCC1 (stereo unspecified)	none (no result: GIRK2 activator)
O=C(Cc1cccs1)Nc1nnc(-c2ccc(Br)s2)o1	none
OCc1nc2ccccc2n1Cc1c(F)cccc1Cl	none (no result: GIRK2 activator)
O=C(NCCc1csc2nc(-c3cccc(F)c3)nn12)C1CC(=O)N(c2ccccc2)C1 (stereo unspecified)	none
C=C(C)Cn1c(=O)c2c(nc3n(-c4cc(OC)ccc4OC)c(-c4ccccc4)cn23)n(C)c1=O	GluA2 TARP mod active
CCCCn1c(-c2ccc([N+](=O)[O-])cc2)nc2c(c(=O)c3ccccc3n2C)c1=O	GluA2 TARP mod active (no result: GIRK2 activator)
O=C(CCSc1ccccc1)NCCC(O)c1cccs1 (stereo unspecified)	none
CCn1c(C2CC(=O)N(C(C)(C)C)C2)nc2ccccc21 (stereo unspecified)	none (no result: GIRK2 activator)
COc1cccc(C(=O)NCC(O)(c2cccs2)C2CC2)c1OC (stereo unspecified)	none
CC(C)(C)C(=O)Nc1sc(SCC(=O)NC2CC2)nc1-c1ccccc1	none
